# The list is not random: actives were taken first. Their share in the collection is about 2%.
# JMJD2E inh – inhibitors of human JMJD2E histone demethylase; B2RXH2; JMJD2E catalytic domain, FDH-coupled NADH fluorescence (FDH is formaldehyde dehydrogenase); Potency, µM (doses to about 57.1 µM), actives largely listed as inhibitors; hit rate 1.6% among 230,000; AID 2147; active = well fitted inhibition curve with a large enough effect, not every such curve was filed as active; inconclusive = small, poorly fitted or top-dose-only effect, or another doubt; inactive = no such curve, though single readings can be large or run the other way; note: nearly all actives have a fitted effect of over 50% in size
# CtBP-E1A blk – CtBP/E1A binding inhibition; hit rate 0.49% among 340,000; AlphaScreen GST-E1A/His-CtBP binding, 1536-well; active compounds read low; AID 651724; activity change, % (concentration not given with the values)
#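 AlphaScreen with 125 nM GST-E1A and 125 nM His-CtBP (5X stocks) in Tris pH 8.0, 300 mM NaCl, BSA, Tween 20, TCEP. Compounds preincubated 2 h at 37 deg C, then glutathione donor/nickel acceptor beads added for 1 h at 37 deg C in dark.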
# KCNH2 3.1 inh – blocks the human KCNH2 3.1 channel isoform | AID 720553 | activity change, % (tested at about 1.8 µM) | U2OS KCNH2 3.1, thallium flux FluxOr; active compounds read low | hit rate 0.95% among 340,000;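 active = maximum activity change below -70%; inconclusive = maximum activity change from -70% to -50%; inactive = maximum activity change above -50%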;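 note: thallium influx rate constant from kinetic fluorescence after stimulation buffer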
#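 Channel expression came from 3.1 mutant virus (1.77 x 10^8 /mL) applied to suspended U2OS cells for 4 h. Flux was tracked with FluxOr dye plus Red40 quencher, and kinetic rate constants normalized to controls.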
# Six1-Eya2 inh – Six1/Eya2 interaction inhibition. AlphaScreen GST-Six1/His-Eya2 binding, biochemical; active compounds read low. activity change, % (test concentration not listed). AID 651725. hit rate 0.56% among 360,000
#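 AlphaScreen with GST-Six1 and His-Eya2 (5X mix: 250 nM and 500 nM), glutathione donor and nickel acceptor beads; buffer 50 mM Tris pH 8.0, 300 mM NaCl, 1 mM TCEP; 1 h at 37 C in the dark.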
# KCNH2 WT inh – blocks the wildtype human KCNH2 potassium channel. U2OS, BacMam KCNH2, thallium flux FluxOr; active compounds read low. Q12809. hit rate 0.37% among 340,000. AID 720551. activity change, % at 1.84 µM;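 active = maximum activity change below -70%; inconclusive = maximum activity change between -70% and -50%; inactive = maximum activity change above -50%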
#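 U2OS cells were transduced with wild-type KCNH2 virus (2.03 x 10^8 / mL) for 4 h at room temperature, then cultured overnight at 37 C. Thallium flux was read with FluxOr dye. Rate constants were normalized to DMSO controls.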
# A number is an active result; - = inactive; ? = inconclusive; . = not tested or not shown. Cut-off read from the data, not from the text of the source, unless noted: active = activity change below about -65%; inconclusive = mostly about -30% to -63%; inactive = weaker than that.
SMILES,JMJD2E inh,CtBP-E1A blk,KCNH2 3.1 inh,Six1-Eya2 inh,KCNH2 WT inh
O=C(N/N=C/c1ccccc1O)C1CC(=O)N(c2ccc(Cl)cc2)C1 (stereo not given),.,-84,-,?,-
COC(=O)Cn1ccc(-c2ccc(Cl)cc2)c(C#N)c1=O,?,-,-114.2,-,-
O=C(Nc1ccc(Br)cc1)/C(=C/c1cccc([N+](=O)[O-])c1)NC(=O)C1CCCCC1,-,-,-90,-,-97
O=C1C(Cl)=C(Nc2ccc3cn[nH]c3c2)C(=O)c2ccccc21,10µM,-,-,-,-
CC(=O)Nc1cc2c(cc1NC(=O)Cn1nc(-c3ccccc3F)ccc1=O)OCCO2,-,-,.,-,-
O=[N+]([O-])c1ccc(/C=C/C2=NN(c3ccccc3)C(c3ccco3)C2)o1 (stereo not given),-,-,-73,?,-
CCN(CC)S(=O)(=O)c1cccc(C(=O)NCCc2ccccc2)c1,.,-,-,-,-
Cc1nccn1CCC(=O)NC1CCCc2c1cnn2-c1ccc(C(C)(C)C)cc1 (stereo not given),.,-,-,-,-
CN(Cc1ccccc1)C(=O)c1[nH]cnc1C(=O)Nc1nccs1,.,?,-,-73.6,-
Cc1cc(NC(=O)CCC(=O)N(Cc2ccco2)C(C(=O)NC2CCCC2)c2ccccc2F)no1 (stereo not given),.,-,-,-,-
O=c1ccc(=O)n(-c2ccccc2)[nH]1,-,-,-,-,-
O=C(NN1C(=O)/C(=C/c2cccs2)SC1=S)c1ccncc1,-,-72,-,-70,-
CCOC(=O)c1c(NC(=O)C(=O)N/N=C/c2ccccc2OC)sc2c1CCCCC2,-,-,-,-,-
O=C(Nc1nc2ccccc2s1)c1cnccn1,-,-,-,-,-
Cc1ccn(CC(=O)N/N=C/c2cc([N+](=O)[O-])ccc2O)n1,13µM,-93,-,-90,-
Cc1c(CC(=O)O)c(=O)oc2c(C)c3occ(-c4ccc(F)cc4)c3cc12,.,-72,-,-,-
COc1ccc(-c2csc(N)n2)cc1F,-,-,-,-,-123.5
COC(=O)CCCC1=CC2=C(c3ccccc3)C(=O)C(C)(OC(=O)C3CCCC3)C(=O)C2=CN1CCCCO (stereo not given),?,-,-,-,-
CCN(CC)C(=O)CCCSc1nnc(Nc2ccccc2F)s1,-,-,-,-,-
OCCC1CN(Cc2cccn2-c2ncccn2)CCN1Cc1ccccc1 (stereo not given),-,-,-,-,-
O=C(COC(=O)/C=C/c1cccc(Br)c1)NCCc1ccccc1,.,-,-,-,-
OC(CSc1ccccc1)CN1CCN(c2ccc(Cl)cc2)CC1 (stereo not given),.,-,-86,-,-
CCOC(=O)C1CCN(C(=O)c2ccccc2N(C)S(C)(=O)=O)CC1,-,-,-90.8,-,-
CC(C)[C@H](NC(=O)c1ccccc1F)C(=O)NNC(=O)c1cccs1,.,.,-,-,-
Cc1ccc(C(c2nnnn2Cc2cccs2)N2CCN(C(=O)c3ccco3)CC2)cc1 (stereo not given),-,-,-,-,-
SMILES,JMJD2E inh,CtBP-E1A blk,KCNH2 3.1 inh,Six1-Eya2 inh,KCNH2 WT inh
Cn1nccc1NC(=O)Nc1ccc(Cl)cc1,-,.,-85.8,-,-
COC1=C(Nc2ccccc2OC)C(=O)c2ccccc2C1=O,?,?,-,?,-
CCOc1ccc(Br)cc1S(=O)(=O)Nc1cccc(S(=O)(=O)NC2=NCCC2)c1,-,.,-,-,-
COc1ccc(CN(C)[C@H]2C[C@H]3c4[nH]c5ccccc5c4CCN3C[C@H]2[C@H](C)O)cc1,.,-,-81,-,-
O=C(CN1CCN(C(=O)C2CCN(C(=O)/C=C/c3ccccc3)CC2)CC1)Nc1ccc(F)cc1,.,-,-99,-,-
Fc1ccc(C2N(c3ccccc3)C(=S)N3CCCN23)cc1 (stereo not given),-,-,-100,-,-110
CCOc1ccc(NC(=O)CSc2nnnn2C2CCCC2)cc1,.,-,-199,-,-142
CCOC(=O)c1cnc(-n2nc(C)cc2C)nc1NC,?,?,-,-,-
CCC(CC)C(=O)c1c[nH]c(C(=O)NCCCn2ccnc2)c1,-,-,-,-,-
Oc1c(C(Nc2cccc(C(F)(F)F)c2)c2cccnc2)ccc2cccnc12 (stereo not given),?,-85.5,.,-82.5,-
COc1ccc(O[C@H]2C=C[C@@H](c3ccccc3)O[C@@H]2COC(=O)CC/C(C)=N/OC[C@@H](O)COCc2ccco2)cc1,-,.,.,.,.
Cc1cc(C)n(-c2ccc(Cl)c(Cl)c2)n1,-,-,.,-,-
CS(=O)(=O)N1CCC(C(=O)NCCc2ccccc2)CC1,-,-,-,-,-
Cc1ccc(S(=O)(=O)c2nnn3c2nc(Nc2cccc(C)c2)c2ccccc23)cc1,-,-,-,-,-
Cc1c(Cc2ccccc2)c(=O)oc2c(O)c(O)ccc12,3.2µM,-,-,-,-
COc1ccc(CNCCCn2cnc(C(=O)Nc3ccc(C)c(C)c3)n2)cc1,.,-,-86,-,-
O=C(NC(=S)Nc1ccc(NC(=O)c2ccco2)cc1)c1ccccc1,?,-,-,-,-
Cc1ccc(C)c(NC(=O)CSc2n[nH]c(-c3ccccn3)n2)c1,.,-92.1,-,-77.4,-
COc1ccccc1/C=C1/C(=O)N(c2ccc([N+](=O)[O-])cc2)N=C1C,.,.,-79.7,-,-
CCCCNC(=S)N1CCC(Cc2ccccc2)CC1,.,-,-,-,-
O=c1oc2ccccc2cc1-c1nc2c(s1)CCCC2,?,-,-87,-,-
NC(=S)N/N=C\c1c2ccccc2cc2ccccc12,-,-,-,-,-
O=C(CCl)N(C/C=C/c1ccccc1)c1ccc2c(c1)OCCO2,-,-,-,-,-
COc1cccc(/C=N/NC(=O)c2c(C)nc3ccc(Br)cn23)c1O,?,-91.3,-,-91.6,-
O=c1cc(-c2ccccc2O)oc2c(O)c(O)ccc12,11µM,.,.,.,.
SMILES,JMJD2E inh,CtBP-E1A blk,KCNH2 3.1 inh,Six1-Eya2 inh,KCNH2 WT inh
COc1ccccc1C(=O)Nc1cc2c(cc1C(=O)O)OCCCO2,.,-,-80,-,-
c1ccc(OCCN2CCN(C(c3ccccc3)c3ccccc3)CC2)cc1,.,-,-96.1,-,-
CC(C)Nc1ccc(Nc2ccnc3cc4ccccc4cc23)cc1,-,-81,-91,-70,-
CN(Cc1ccno1)Cc1cn(Cc2ccccc2)nc1-c1ccc2c(c1)OCO2,-,-,-95,-,-
CN=c1scc(-c2ccco2)n1/N=C/c1ccc(O)c(O)c1,25.1µM,.,-,?,-
S=c1[nH]nc(-c2ccc(Cl)cc2)n1Cc1ccccc1,-,-,-,-,-306
O=C(Nc1ccc2nc3n(c(=O)c2c1)CCCC3)c1cncc(Br)c1,.,-65,-,?,-
O=C(COC(=O)C1CCN(c2ccc(C(F)(F)F)cn2)CC1)Nc1ccc(Cl)cn1,.,-,-,-,-

# High-throughput results (PubChem BioAssay)
